Assay outcomes deposited in PubChem BioAssay by Buhrlage Lab, Dana-Farber Cancer Institute and Novartis Institutes for BioMedical Research (Cambridge, Mass).
Shown are actives, neighbours in structure and some others; about 3.4% of the full set was active somewhere.
USP28 inh = inhibitors of human USP28 deubiquitinase | purified USP28, Ub-rhodamine cleavage fluorescence, 30 min | 47,000 tested, 3% active | inhibition, % at 25 µM
Target sequence (Q96RU2 whole entry, looked up): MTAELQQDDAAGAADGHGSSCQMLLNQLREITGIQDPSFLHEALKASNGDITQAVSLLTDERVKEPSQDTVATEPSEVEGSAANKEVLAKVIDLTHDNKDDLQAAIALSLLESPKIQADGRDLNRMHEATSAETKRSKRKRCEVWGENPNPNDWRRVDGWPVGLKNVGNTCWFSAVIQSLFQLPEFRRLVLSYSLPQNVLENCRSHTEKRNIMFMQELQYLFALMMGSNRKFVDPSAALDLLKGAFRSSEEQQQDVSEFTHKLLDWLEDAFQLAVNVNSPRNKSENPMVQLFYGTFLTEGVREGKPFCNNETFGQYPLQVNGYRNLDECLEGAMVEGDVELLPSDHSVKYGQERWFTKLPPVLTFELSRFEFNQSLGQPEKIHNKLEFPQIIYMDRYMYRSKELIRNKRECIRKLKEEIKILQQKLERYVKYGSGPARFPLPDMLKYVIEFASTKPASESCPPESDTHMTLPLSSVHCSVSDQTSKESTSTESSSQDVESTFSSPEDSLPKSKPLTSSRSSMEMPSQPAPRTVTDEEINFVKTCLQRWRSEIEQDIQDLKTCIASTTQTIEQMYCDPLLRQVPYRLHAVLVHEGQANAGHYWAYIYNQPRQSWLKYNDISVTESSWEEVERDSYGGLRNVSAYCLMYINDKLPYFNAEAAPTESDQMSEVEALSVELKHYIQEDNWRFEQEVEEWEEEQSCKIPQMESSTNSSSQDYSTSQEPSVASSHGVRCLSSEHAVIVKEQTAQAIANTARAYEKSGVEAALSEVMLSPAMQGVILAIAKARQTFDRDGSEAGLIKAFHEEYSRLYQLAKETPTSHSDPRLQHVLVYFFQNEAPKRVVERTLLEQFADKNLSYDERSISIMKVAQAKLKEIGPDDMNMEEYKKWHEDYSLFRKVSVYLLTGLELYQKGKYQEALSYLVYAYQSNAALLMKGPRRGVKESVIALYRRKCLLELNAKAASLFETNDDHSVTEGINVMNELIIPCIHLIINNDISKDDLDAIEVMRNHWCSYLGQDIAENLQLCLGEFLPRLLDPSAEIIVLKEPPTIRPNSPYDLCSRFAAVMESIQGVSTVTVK
OTUD3 block = inhibitors of human OTUD3 deubiquitinase; purified OTUD3, Ub-rhodamine fluorescence, 2 h; 47,000 tested, 0.7% active; AID 1645858, 2021; inhibition, % at 25 µM; OTU domain-containing protein 3 (Homo sapiens), Q5T2D3
* hit, by the source's call; . = no result given. No stated cut-off is given here; in the data, active means inhibition above about 30%; inactive means the rest.

SMILES	USP28 inh	OTUD3 block
COc1cc(-n2c(=O)c3ccccc3n(CC(=O)N3CCN(c4ccccc4)CC3)c2=O)cc(OC)c1OC	1.5	-0.9
CO/C=C/C(=O)c1cc2cnc3c(=N)cc(NC(C)=O)c([nH]1)c23	42.7*	12.5
COc1ccc(-c2cc3nc([C@H](C)NC(=O)COc4ccccc4F)nn3cn2)cc1	12.4	22.7
O=C(Nc1ccc2c(c1)OCO2)C1CCN(Cc2nc3ccccc3s2)CC1	69.9*	9.8
Cc1ccc(/C=C/C(=O)Nc2ccc3c(c2)OCCO3)cc1	79.6*	-8.2
COc1cc(/C=C\C(=O)Nc2c3c(nn2-c2ccc(F)cc2)CS(=O)(=O)C3)cc(OC)c1OC	-26.9	-16.9
COc1ccccc1N1CCN(CCNC(=O)Nc2cccc(C)c2C)CC1	5.6	0.0
CSc1ccccc1NC(=O)COc1cc2ccccc2cc1C(=O)NCc1ccccc1	4.9	2.3
O=C(NC1CCCCC1)c1c2c(nc3ccccc13)-c1ccccc1CC2	4.6	-2.2
CCOc1ccc(CN2CC[C@@]3(NC(C)=O)CN(C(C)=O)C[C@H]3C2)cc1CO	5.0	15.3
O=C(Nc1ccc(OCC(=O)N2CCOCC2)cc1)c1ccc2c(c1)OCO2	36.8*	14.3
Cc1cc(CN2CCCC(c3ccc4cn[nH]c4n3)C2)no1 (stereo unspecified)	5.0	6.8
CC(C)Cc1nc2sc3c(SCC(N)=O)ncnc3c2c2c1CCC2	.	4.7
O=c1c2ccc(Cl)cc2ncn1Cc1csc(-c2ccccc2)n1	19.6	11.0
COc1ccc(NCc2cc(=O)n3[nH]c(NCc4ccc(C(C)C)cc4)nc3n2)cc1	20.1	26.2
CCCCCC1OC(=O)c2c(C)cccc2Oc2ccc(O)c(C=O)c2/C=C/C1O (stereo unspecified)	53.4*	44.8*
COc1ccc(-n2nnnc2SCc2ccccn2)cc1OC	-13.9	-1.7
Cc1c(-c2noc(-c3ccncc3)n2)nnn1-c1ccc(F)cc1	-11.9	-3.5
COc1ccc(Nc2nc(NCc3ccccc3)nc3c2cnn3C)cc1	-0.5	-15.8
O=C(Oc1cc(O)cc2c1C[C@@H](OC(=O)c1cc(O)c(O)c(O)c1)[C@@H](c1cc(O)c(O)c(O)c1)O2)c1cc(O)c(O)c(O)c1	77.8*	72.9*
O=C(c1cc(C2CC2)on1)N1CCc2ccccc2C1	0.0	-2.8
COc1ccc(C(=O)COC(=O)/C=C/c2ccc(S(=O)(=O)Nc3cccc(S(N)(=O)=O)c3)cc2)cc1	43.4*	4.1
Cc1ccccc1NC(=O)c1ccn(COc2ccc(Cl)cc2)n1	59.0*	9.5
COc1cc2ncnc(NCc3cccs3)c2cc1OC	4.5	-3.1
O=C(NCCCc1nc2ccccc2n1Cc1c(Cl)cccc1Cl)c1ccco1	47.0*	28.2
SMILES	USP28 inh	OTUD3 block
C[C@@H](NC(=O)c1ccc2c(c1)OCO2)c1nc2cc(-c3ccccc3F)ncn2n1	13.8	10.6
Cc1cc(Nc2cnccn2)cc(C2CCCN(C(=O)CCOc3cccc(F)c3)C2)n1 (stereo unspecified)	-2.8	-7.3
c1ccc(CNc2ccc(-c3ccccc3)nn2)cc1	37.0*	15.6
COc1ccccc1CNC(=O)CS(=O)(=O)Cc1nc(-c2ccccc2F)oc1C	15.1	-22.5
COc1ccc2c(c1)c1ncn(CCN3CCCC3)c(=O)c1n2C	-14.6	-13.4
Cn1cnnc1-c1cccc(NC(=O)Nc2cccc3ccccc23)c1	23.8	-3.9
CC(C)c1nnc(NC(=O)N2CCCCCC2)s1	-11.4	-5.9
CS(=O)(=O)c1cccc(N2CCN(Cc3ccc(F)cc3F)C2=O)c1	33.1*	-4.8
Clc1ccccc1Cn1c(/C=C/c2ccccc2)nc2ccccc21	22.8	12.2
Cc1cc(C)c2cc(C(=O)NC3CCN(Cc4ccccc4)CC3)[nH]c2c1	14.2	5.4
COc1ccc(OC)c(NC(=O)[C@H]2C[C@H](C(C)C)N[C@]23C(=O)Nc2ccc(C)cc23)c1	6.9	4.9
Cc1nnc(NCc2cccnc2)c2c1nnn2Cc1ccc(F)cc1	34.3*	-5.7
O=C(Nc1ccccc1F)c1cc(-c2cccnc2)n[nH]1	.	13.0
CNc1cc(C2CCCN2C(=O)c2cccnc2OC)nc(C)n1 (stereo unspecified)	-3.6	-0.7
CCCOc1ccc(C2C3=C(CC(C)(C)CC3=O)Nc3ccccc3N2C(=O)c2ccccc2)cc1OC (stereo unspecified)	4.9	15.0
O=C1c2c(O)cccc2C2(Oc3cccc4cccc(c34)O2)C2OC12 (stereo unspecified)	59.9*	46.9*
Cc1ccc(C)c(NC(=O)c2ccc3c(c2)N(S(C)(=O)=O)CC3)c1	-9.8	-11.5
O=C(COC(=O)c1ccc(NS(=O)(=O)c2ccc3c(c2)OCCO3)cc1)NCc1ccc(Cl)cc1	74.5*	-18.1
COc1cccc(NC(=O)C2CCN(C(=O)c3cc(-c4cccnc4)n[nH]3)CC2)c1	56.8*	2.1
Cc1ccc(C)c(S(=O)(=O)N2CCN(c3ccc4nnc(-c5ccco5)n4n3)CC2)c1	45.9*	23.1
O=C(CSc1cn(CC(=O)N2CCCCC2)c2ccccc12)Nc1ccc2c(c1)OCO2	10.0	2.7
Cc1ccc(-c2nc(Cn3cnc4ccccc4c3=O)cs2)cc1	33.1*	21.9
O=S(=O)(c1ccccc1Cl)N1CCN(c2ccc3nnc(-c4ccco4)n3n2)CC1	33.8*	27.6
O=C(c1cc(Cl)ccc1Cl)N1CCN(c2ccc3nnc(-c4ccco4)n3n2)CC1	2.1	7.8
Cc1ccc(Nc2nc(C(=O)NCc3ccccc3)cc3occc23)cc1	0.1	-6.8
SMILES	USP28 inh	OTUD3 block
O=C(CSc1cn(Cc2ccccc2)c2ccccc12)Nc1ccc2c(c1)OCCO2	59.8*	21.2
O=C(COc1ccc(C(=O)c2ccccc2)cc1)Nc1ccc2c(c1)OCO2	22.7	-0.1
COc1ccccc1-c1nc(-c2cn(-c3cccc(Cl)c3)nn2)no1	19.6	16.9
Cc1sc2ncnc(OCc3ccc([N+](=O)[O-])cc3)c2c1C	46.1*	-14.5
CN1[C@@H](CCC(=O)N2CCN(c3ccccn3)CC2)CNC(=O)[C@@H]2[C@H]1CCN2C1CCOCC1	36.2*	14.5
O=[N+]([O-])c1ccc(Cc2nnc(-c3ccccc3Cl)o2)cc1	47.9*	3.9
CCc1ccc(NC(=O)C(C)OC(=O)/C=C/c2ccc(S(=O)(=O)Nc3cccc(S(N)(=O)=O)c3)cc2)cc1 (stereo unspecified)	27.4	16.5
COc1ccc([N+](=O)[O-])cc1C1N(c2ccccc2)CCN1c1ccccc1	2.2	-1.2
CCC(C)[C@H](NC(=O)[C@H](Cc1ccccc1)n1c(=O)[nH]c2ccccc2c1=O)C(=O)N[C@@H](Cc1ccccc1)C(=O)O (stereo partly specified)	-1.4	0.2
Cc1cc(C(=O)Nc2ccc3c(c2)OCCO3)no1	63.3*	-0.3
CC(=O)Nc1cccc(NC(=O)CSc2ncnc3c2nnn3-c2ccc(C)cc2)c1	0.9	9.3
COC(=O)c1ccc(CSc2nc(N)cc(=O)[nH]2)cc1	10.3	6.7
CC1(C)Cc2c(c(N3CCOCC3)nc3sc4c(NCc5ccco5)ncnc4c23)CO1	-28.5	-23.9
Cn1nc(C(=O)NCCc2ccco2)c2c1-c1ccsc1CC2	24.0	9.6
